G9a block = inhibitors of human histone lysine methyltransferase G9a | G9a H3K9 monomethylation, AlphaScreen, 2 h | Potency, µM (titrated, usually from 102 µM), usual class: inhibitors | 350,000 compounds, 8.8% hits | Q96KQ7; also: nearly all actives have a fitted effect of over 75% in size
Target sequence (Q96KQ7 913-1193 limits assumed): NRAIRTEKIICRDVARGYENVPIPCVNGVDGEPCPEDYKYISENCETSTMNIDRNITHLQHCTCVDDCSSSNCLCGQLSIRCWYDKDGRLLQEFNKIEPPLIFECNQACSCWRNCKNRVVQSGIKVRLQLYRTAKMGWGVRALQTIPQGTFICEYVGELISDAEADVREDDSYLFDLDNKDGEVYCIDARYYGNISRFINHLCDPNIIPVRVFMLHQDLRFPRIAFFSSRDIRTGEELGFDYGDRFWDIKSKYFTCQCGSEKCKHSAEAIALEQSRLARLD
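Compounds were preincubated with 20 nM G9a for 15 min, after which biotinylated H3K9 peptide (500 nM) and SAM (20 uM) started a 2 h room-temperature reaction. Monomethylated product was quantified by antibody-based AlphaScreen chemiluminescence.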
BAZ2B block = BAZ2B (human) inhibition. Q9UIF8. AlphaScreen BAZ2B-H3K14Ac peptide displacement. Potency, µM (series often up to 114 µM), usual class: inhibitors. 360,000 compounds, 4.4% hits. AID 504333; also: nearly all actives have a fitted effect of over 60% in size
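AlphaScreen displacement: compounds (up to 110uM) incubated 30 min at room temperature with a preformed 50 nM BAZ2B/50 nM biotinylated H3K14Ac peptide complex in PBS pH 7.4 with Tween-20. Donor and acceptor beads at 10 ug/mL final added, 20 min light-protected before reading.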
JMJD2A Tudor = inhibitors of human JMJD2A Tudor domain. AlphaScreen JMJD2A-Tudor / H3K4me3 peptide binding. Potency, µM (series often up to 114 µM), hits mostly inhibitors. AID 504339. 390,000 compounds, 4.4% hits; also: nearly all actives have a fitted effect of over 50% in size
Sfp inh = blocks B. subtilis Sfp PPTase activity | AID 1490 | Potency, µM, usual class: inhibitors | Biochemical Sfp PPTase activity, qHTS | 310,000 compounds, 3.5% hits | Q9F4F7;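 also: the enzyme is Sfp with the accession as filed and its product quenches rhodamine fluorescence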
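Sfp 15 nM + cpd, 15 min RT; start w/ rhodamine-CoA 5 uM, BHQ-2-YbbR 12.5 uM (final); 50 mM Hepes pH 7.6, 10 mM MgCl2, 0.01% NP-40, 0.01% BSA; read 525/598 nm at 0 and 30 min.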
HP1b chromo inh = inhibitors of HP1-beta chromodomain binding to methylated histone tails; Potency, µM (highest dose often 114 µM), hits mostly inhibitors; AlphaScreen HP1-beta / biotin-H3K9me3 peptide binding; P83916; 390,000 compounds, 0.56% hits; also: nearly all actives have a fitted effect of over 70% in size
Target sequence (P83916 whole entry, looked up): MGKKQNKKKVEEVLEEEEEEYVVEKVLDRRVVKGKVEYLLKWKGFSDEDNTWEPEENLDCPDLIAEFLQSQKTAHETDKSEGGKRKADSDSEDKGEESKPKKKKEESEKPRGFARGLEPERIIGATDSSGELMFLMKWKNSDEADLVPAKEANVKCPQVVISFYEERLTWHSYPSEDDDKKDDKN
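AlphaScreen: HP1-beta (50 nM) preformed 30 min with biotin-H3(1-18)K9me3 peptide (50 nM) in PBS pH 7.4, 0.01% Tween-20. Compound added for 30 min at RT, then streptavidin donor/nickel chelate acceptor beads (10 ug/mL) for 30 min.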
L3MBTL1 block = L3MBTL1 (human) inhibition | Q9Y468 | AlphaScreen L3MBTL1–H3K9me1 peptide binding | Potency, µM (top dose mostly 57.1 µM), usual class: inhibitors | 230,000 compounds, 0.66% hits; also: nearly all actives have a fitted effect of over 60% in size
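AlphaScreen proximity signal between nickel-chelate acceptor and streptavidin donor beads (final 10 ug/mL) reports binding of 50 nM L3MBTL1 to 75 nM biotin-H3 K9me1 peptide; complex incubated with compounds 30 min at room temperature; cefsulodin titration as control.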
Hits are given with their value; - = inactive; ? = inconclusive; . = no result given; ! = a repeat was not active; [ ] = dose if it differs, or a comment. In the library only some 12% were active in any assay of this set; here they are far more common. Calls follow the shape of the dose curve; as a rule, active = well fitted curve in the direction sought with a large enough effect; inconclusive = small, poorly fitted or top-dose-only effect, or another doubt; inactive = no such curve, though single readings can be large; an effect the other way counts as inactive or inconclusive.

SMILES | G9a block | BAZ2B block | JMJD2A Tudor | Sfp inh | HP1b chromo inh | L3MBTL1 block
CCOc1ccccc1NC(=O)c1cc(=O)c2ccc(C)cc2o1 | - | - | - | . | - | .
CC12CCC(=O)N1C(C(=O)Nc1nc3ccc(Cl)cc3s1)CS2 (stereo unspecified) | 45µM | - | ? | . | - | -
N#Cc1nc(-c2ccco2)oc1N1CCN(Cc2ccccc2)CC1 | ? | 50µM | ? | - | - | -
Cc1ccccc1OCCC(=O)OCC(=O)Nc1ccc(N2CCOCC2)cc1 | -[12.7 µM] | - | - | - | - | .
NCCCC(N)CC(=O)NC1CNC(=O)C(C2CC(O)N=C(N)N2)NC(=O)/C(=C/NC(N)=O)NC(=O)C(CO)NC(=O)C(CO)NC1=O (stereo unspecified) | - | . | . | - | . | .
COCCn1c(=N)c(C(=O)NCc2ccco2)cc2c(=O)n3ccccc3nc21 | 56.2µM | - | - | - | - | -
CCOC(=O)C(C)N1C(=O)S/C(=C/c2cc(C)n(-c3ccccn3)c2C)C1=O (stereo unspecified) | -[12.7 µM] | ? | 56µM | - | - | .
O=[N+]([O-])c1ccc(O)c(NC(=S)Nc2ccccc2)c1 | 4.47µM | - | ? | 50.1µM | ? | .
CCOc1ccc(Nc2ccc([N+](=O)[O-])c3nonc23)cc1 | 25.1µM | 14.1µM | 35.5µM | - | 12.6µM | .
CCN(CC)S(=O)(=O)c1ccc(N=Nc2c(C)[nH]n(C(N)=S)c2=O)cc1 | ? | - | ? | 79.4µM | - | -
COc1ccc(NC(=O)CSc2n[nH]c(-c3ccccn3)n2)cc1 | - | 3.5µM | 4µM | - | - | .
COc1cc2c(cc1OC)-c1nnnn1C(C)(C)C2 | - | - | - | - | - | -
CC(/C=C1\SC(=S)N(CC(=O)O)C1=O)=C\c1ccccc1 | - | - | - | - | - | -
O=c1ccn(C2OC(COP(=O)(O)OC3C(CO)OC(n4ccc(=O)[nH]c4=O)C3O)C(O)C2O)c(=O)[nH]1 (stereo unspecified) | -[12.7 µM] | . | . | - | . | .
Cc1oc2ncnc(N3CCOCC3)c2c1C(=O)Nc1ccc(Br)cc1F | - | - | - | . | - | .
Cc1ccc(OCCSc2nc3ccccc3n2CC(=O)N2CCOCC2)cc1C | ? | - | - | . | - | .
CCCCCCCCCCCCCCCCCC(=O)OC[C@@H](O)[C@H]1OC[C@H](O)[C@H]1O | - | . | . | - | . | .
COc1cccc(-c2noc(Cn3nc(C(=O)O)c4ccccc4c3=O)n2)c1 | - | - | - | - | - | .
NC(N)=Nc1nc2ccccc2o1 | ? | - | 13µM | - | - | -
CC1CCCN(CCCNC(=O)Cn2ncc3c([nH]c4ccccc43)c2=O)C1 (stereo unspecified) | - | - | - | . | - | .
C(=N\N1CCN(C2c3ccccc3-c3ccccc32)CC1)/c1ccccn1 | -[0.501 µM] | 20µM | 18µM | - | ? | -
CCSc1c(C(=O)NC)ccc2c1C(=O)c1ccccc1C2=O | - | - | - | - | - | -
C=CCn1c(O)c(N=NC(=S)Nc2cccc(C)c2)c2ccccc21 | 14µM | 3.2µM | 8.9µM | - | ? | ?
O=C(CCS(=O)(=O)c1ccc(Br)cc1)N1CCN(c2ccc(F)cc2)CC1 | 50.1µM | 56.2µM | - | - | - | .
O=C(NNc1cccc(Cl)n1)Nc1ccccc1 | . | ? | - | - | - | -
SMILES | G9a block | BAZ2B block | JMJD2A Tudor | Sfp inh | HP1b chromo inh | L3MBTL1 block
Cc1noc(NS(=O)(=O)c2ccc(N/C=C\C(=O)c3ccc(F)cc3)cc2)c1C | . | ? | - | - | - | -
O=C(CCN1C(=O)/C(=C/c2cccs2)SC1=S)Nc1ccc(C(=O)O)cc1 | ? | 56µM | ? | - | - | .
CCCCCCC/C=N/Nc1nnc(Cc2ccccc2)c(=O)[nH]1 | - | ? | ? | - | - | .
COc1cc(C(CC(=O)Nc2cc(C)ccc2C)N2Cc3ccccc3C2=O)cc(OC)c1OC (stereo unspecified) | - | - | - | . | - | .
Cc1nn(C)c(C)c1CN(C)C(=O)CCCC(=O)O | - | - | 50µM | - | - | -
Cc1ccccc1NC(=S)N(CCc1c(C)[nH]c2ccc(F)cc12)Cc1cccnc1 | 56.2µM | . | ? | - | - | .
COc1cccc(CNC(=O)C2CCCN(S(=O)(=O)c3ccc4c(ccn4C)c3)C2)c1OC (stereo unspecified) | - | - | - | . | - | .
COc1cc2oc(=O)c(CC(=O)N3CCCCC3)c(C)c2cc1Cl | - | - | - | . | - | .
COc1ccc(-c2cc(C(=O)N3CCN(c4ccccc4OC)CC3)no2)cc1OC | - | 79µM | ? | - | - | .
CCCCN(CC)C(=O)CSc1nc2n[nH]c(C)c2c(=N)n1-c1cccc(Cl)c1 | - | - | - | . | - | .
O=C(N/N=C/c1c[nH]c2ccccc12)C1CC1c1ccccc1 (stereo unspecified) | ? | - | - | - | - | -
COc1ccc(-n2nnnc2-c2cccnc2)cc1 | - | - | - | - | - | .
Cc1ccc(NC(=O)CCCN2C(=O)COc3ccc(C)cc32)c(Cl)c1 | - | - | - | . | - | .
COc1ccc(C2Nc3cccc4cccc(c34)N2)cc1 | 35µM | 40µM | ? | - | ? | -
COc1ccc(OC)c2sc(NC(=O)C3=COCCO3)nc12 | - | - | - | - | - | -
Cc1ccc(C)c(CN2C(=O)c3ccccc3S(=O)c3ccc(C(=O)N4CCN(c5cccc(Cl)c5)CC4)cc32)c1 (stereo unspecified) | - | ? | - | . | - | .
COc1ccc2c(c1)N(C)/C(=C/c1cccc[n+]1C)S2 | 35.5µM | ? | ? | - | - | .
O=C(Nc1ccc(F)c([N+](=O)[O-])c1)C(=O)c1c(O)[nH]c2ccccc12 | 28µM | ? | - | 20µM | - | -
CCOC(=O)CSc1nnc([C@H](Cc2ccccc2)NC(=O)OC(C)(C)C)o1 | - | - | - | - | - | -
Cc1ccccc1C(=O)NC(=S)NCC(=O)c1ccccc1 | - | - | - | - | - | -
O=C1NC(=S)S/C1=C/c1ccc(OC(=O)c2ccco2)cc1 | - | 79.4µM | ? | - | - | .
Oc1ccc(-c2csc(Nc3ncccn3)n2)cc1O | 2.24µM | . | 28.2µM | 50.1µM | 70.8µM | -
Cc1nc(N)sc1N=Nc1ccccc1C(F)(F)F | 39.8µM | 28.2µM | 50.1µM | - | 35.5µM | .
Cc1cccc(C(=O)N2CCC(=O)N([C@H](COCc3cccc(Cl)c3)Cc3ccccc3)CC2)c1 | - | . | . | - | . | .
CN1CCN(CCCCOc2ccccc2C=O)CC1 | . | 22µM | 4µM | 25µM | ? | -
C=CCNc1nc(-c2sc(NC(C)=O)nc2C)cs1 | 18µM | - | - | - | - | .
COc1ccc(C(=N/O)/C(=N/O)c2ccc(OC)cc2)cc1 | -[12.7 µM] | - | - | - | - | .
CC1(C)CC(=O)CC2(C1)NCC(c1ccccc1)c1c2[nH]c2ccccc12 (stereo unspecified) | ? | - | ? | - | - | -
O=C(CCc1ccc(S(=O)(=O)NC2CCCCC2)cc1)NCc1ccccn1 | ? | - | - | 39.8µM | - | -

Screening data deposited in PubChem by National Center for Advancing Translational Sciences (NCATS).
